Here are results for 21 compounds from PubChem BioAssay AID493008 (The Scripps Research Institute Molecular Screening Center, 2010).

SMILES strings stand for the structures. Among all 340,000 compounds or so, about 800 (0.24%) were called active. Shown is part of a subset that was picked to be rich in actives. Values without a mark were called inactive.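 The calls were made as follows: active = activation above the mean over all tested compounds plus 3 SD (cut at about 30% in these data); inactive = the rest.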

The test has as its target Troponin I, cardiac muscle (Homo sapiens) + Troponin T, cardiac muscle (Homo sapiens) + Troponin C, slow skeletal and cardiac muscles (Homo sapiens) (UniProt P19429+P45379+P63316). Nature of the test: calcium sensitizers of cardiac thin filaments – biochemical, IANBD-TnC fluorescence, EC20 calcium, primary screen (AID 493008).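 Also: rise in fluorescence read as greater calcium sensitivity of cardiac thin filaments.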 The following applies: IANBD-labeled TnC RTF fluorescence at EC20 calcium; at 7.2 µM; active compounds read high; 0% EC20 calcium, 100% full calcium.
For the compound `Cc1ccc(C2=CSC3=NS(=O)(=O)CCN23)cc1C`, the activation was 13.6%.
Next, `NS(=O)(=O)c1ccc(N=Nc2c(O)[nH]c3ccc(Br)cc23)cc1`: -6.02%.
With `O=c1cc(N2CCCCC2)c(-c2ccccc2)nn1Cc1cccc(F)c1`, the activation is -0.45%.
Regarding `CCOC(=O)/C(C#N)=C/c1ccc(N2CCN(Cc3ccccc3)CC2)cc1`, the activation was 42.2% (active).
Next, `CC1CCN(c2c(NCc3ccc(C(=O)NCc4ccccc4)cc3)c(=O)c2=O)CC1`: 13.9%; `O=C1Nc2ccccc2/C1=C/c1ccnc2ccccc12`: 3.84%.
Next, `CC(C)c1nnc(NC(=O)CCC(=O)N2CCN(c3cccc(Cl)c3)CC2)s1`: -4.73%; `O=C(OCCOc1ccccc1Cl)c1cc(S(=O)(=O)N2CCCCC2)ccc1N1CCOCC1`: -4.46%.
To `CSC1=NCCN1C(=O)Cc1cccc2ccccc12` belongs -2.5%; to `CCOc1cc(/C=C(\C#N)c2nc(-c3cccs3)c(NC(C)=O)s2)ccc1O`, 53.3% (active); to `O=C(COC(=O)c1cccc(Br)c1)Nc1cccc2c1C(=O)c1ccccc1C2=O`, -3.82%.
Take `COc1ccc(CNCCCNCc2ccc(OC)c(OC)c2)cc1OC`: the activation is 0.94%.
Regarding `CNc1nc2c(C)cccn2c(=O)c1C=Nc1ccc(OC)cc1`, the activation is -1.57%.
Take `O=C(c1c(Cl)nc2sccn12)N1CCCc2ccccc21`: the activation is -2.79%.
Next, `COc1ccc(C2C(C#N)=C(N)Oc3cc(N)ccc32)cc1OC` (stereo unspecified): 2.36%.
As for `Cc1ccc(CNC(=O)c2cccc3c2C(=O)c2ccc(N4CCC(C)CC4)cc2S3(=O)=O)cc1`, the activation is 100% (active).
Take `CCOc1ccc(OCC(=O)OC(C)C(=O)NC2CCCCC2C)cc1` (stereo unspecified): the activation is 0.95%.
Next, `CN(c1ccccc1)S(=O)(=O)c1ccc(NC(=O)COc2ccccc2)cc1`: 0.63%.
Next, `C=CCn1c(SCC(=O)c2c(N)n(C)c(=O)n(C)c2=O)nc2sc(CC)cc2c1=O`: 1.89%; `Cc1cc(F)ccc1N1CCC(N2CCN(C)C(CCO)C2)CC1` (stereo unspecified): 0.01%; `Nc1ncnc2c1ncn2[C@@H]1O[C@H](CNS(=O)(=O)c2ccc(-c3ccno3)s2)[C@@H](O)[C@H]1O`: -2.32%.
